This is a sample that favours compounds with a hit; in the whole collection about 4% have one here.
Mdm2 MdmX PPI – disrupts the human Mdm2-MdmX interaction; O15151+Q00987; SaOS-2 split-luciferase Mdm2/MdmX complementation, luminescence; inhibition, % at 8 µM; hit rate 3% among 330,000;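 active means inhibition of at least 50% at 8 µM in the primary screen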
Target sequence (O15151 whole entry, looked up): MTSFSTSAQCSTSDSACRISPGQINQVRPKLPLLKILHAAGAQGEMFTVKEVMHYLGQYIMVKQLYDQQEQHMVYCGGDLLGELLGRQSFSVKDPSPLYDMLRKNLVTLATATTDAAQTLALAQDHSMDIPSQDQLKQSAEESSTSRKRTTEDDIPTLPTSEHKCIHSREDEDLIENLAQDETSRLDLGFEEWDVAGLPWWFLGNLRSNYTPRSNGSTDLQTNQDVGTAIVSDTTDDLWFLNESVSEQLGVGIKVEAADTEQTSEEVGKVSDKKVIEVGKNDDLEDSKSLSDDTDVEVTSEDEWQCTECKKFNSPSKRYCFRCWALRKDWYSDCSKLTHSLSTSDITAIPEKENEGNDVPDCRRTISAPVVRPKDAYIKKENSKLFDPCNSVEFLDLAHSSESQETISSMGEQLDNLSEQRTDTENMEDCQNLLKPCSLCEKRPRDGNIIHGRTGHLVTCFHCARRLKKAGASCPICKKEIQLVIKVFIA
Target sequence (Q00987 whole entry, looked up): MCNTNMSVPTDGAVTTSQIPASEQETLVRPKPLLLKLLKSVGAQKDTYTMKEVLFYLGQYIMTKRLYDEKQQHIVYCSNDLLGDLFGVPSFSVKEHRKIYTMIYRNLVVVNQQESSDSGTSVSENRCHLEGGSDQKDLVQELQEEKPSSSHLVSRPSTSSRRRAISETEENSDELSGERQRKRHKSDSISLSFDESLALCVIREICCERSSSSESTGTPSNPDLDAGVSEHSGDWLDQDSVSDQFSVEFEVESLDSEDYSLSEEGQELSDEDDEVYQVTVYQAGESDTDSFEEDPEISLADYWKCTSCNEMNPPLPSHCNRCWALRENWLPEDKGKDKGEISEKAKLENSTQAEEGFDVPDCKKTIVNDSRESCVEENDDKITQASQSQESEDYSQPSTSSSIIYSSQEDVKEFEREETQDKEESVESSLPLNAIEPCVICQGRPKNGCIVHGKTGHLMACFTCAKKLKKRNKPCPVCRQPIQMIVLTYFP
Gli-Sufu antag – blocks Gli-Sufu signaling in a luciferase reporter. inhibition, % at 5 µM. AID 588413. Sufu-KO-LIGHT fibroblasts, Gli luciferase reporter luminescence. hit rate 0.74% among 340,000;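 active means inhibition above about 55%, limit read from the data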;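 further: 0% = DMSO-treated cells and 100% = wells with medium but no cells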
Beta cell apopt – blocks beta cell apoptosis. INS-1E cytokine-induced death, ATP luminescence, 48 h; percent of positive-control rescue, neutral wells zero. protection from apoptosis, % (test concentration not listed). hit rate 0.8% among 300,000. AID 435005;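 active means Every replicate reaches about 75%, or at least half do and their mean reaches it too, limit read from the data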;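 further: 0% = cytokine-treated negative control wells and 100% = positive control rescue; higher means more ATP so stronger rescue from cytokine killing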
697 NFkB inh – lowers PMA/ionomycin-induced NF-kB signal in 697 B cells. AID 435022. hit rate 0.33% among 330,000. inhibition, % at 4 µM. 697 B-cell NF-kB luciferase reporter, 16 h; in the data active means inhibition above about 35%
Jurkat NFkB inh – lowers PMA/ionomycin-induced NF-kB signal in Jurkat cells; PMA/ionomycin-induced NF-kB luciferase reporter, luminescence; inhibition, % at 4 µM; hit rate 0.53% among 330,000; AID 435003; in the data active means inhibition above about 50%
Mdm2 MdmX conf – human Mdm2/MdmX binding inhibition, confirmed | inhibition, % at 8 µM | shares compounds with Mdm2 MdmX PPI | luminescent assay | hit rate 55% among 10,000 | AID 489028; in the data active means inhibition above about 40%
FLuc counter – inhibits full-length luciferase, flagging false Mdm2/MdmX hits; hit rate 77% among 6,200; shares compounds with Mdm2 MdmX PPI; inhibition, % at 8 µM; SaOS-2 full-length luciferase counterscreen, luminescence; AID 504607;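 active means mean inhibition at 8 µM reaching about 37%, which flags the compound as non-specific, limit read from the data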;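 further: p53-null SaOS-2 cells with luciferase driven by a doxycycline-inducible promoter; compound on cells about two nights before reading with doxycycline added after day one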
* = called active by the depositor; nt = not tested or not shown.

SMILES	Mdm2 MdmX PPI	Gli-Sufu antag	Beta cell apopt	697 NFkB inh	Jurkat NFkB inh	Mdm2 MdmX conf	FLuc counter
CCOc1cccc(/C=N/NC(=S)Nc2ccccc2[N+](=O)[O-])c1O	84.6*	53.8	69.9	-118.2	26.8	83.3*	48.8*
CCCn1c(NC(=O)c2ccco2)nc2ccccc21	40.8	36.0	2.9	0.1	2.1	nt	nt
O=C1c2ccccc2NC(c2ccc(Br)s2)N1O (centres undefined)	53.8*	-0.4	11.2	-34.3	1.0	62.0*	43.9*
C=C(C)Cn1c(C)cc(C)c(S(=O)(=O)c2cccc(C)c2)c1=O	4.7	3.3	1.9	-11.6	2.6	nt	nt
COc1cc(OC)c(NC(=O)Cc2ccc(OC)c(S(=O)(=O)N3CCOCC3)c2)cc1Cl	12.1	15.9	-2.5	12.5	-5.1	nt	nt
CN(C)S(=O)(=O)c1ccc2oc(SCC(=O)c3c(N)n(C4CC4)c(=O)[nH]c3=O)nc2c1	-2.4	-2.2	5.2	-18.2	7.3	nt	nt
CCC(=O)NC(c1cccs1)c1cc([N+](=O)[O-])c2cccnc2c1O (centres undefined)	36.2	-2.1	58.2	-77.1	22.1	nt	nt
CCN(CC)S(=O)(=O)c1ccc(OC(C)C)c(NC(=O)c2c3c(nc4ccccc24)CCN(Cc2ccccc2)C3)c1	54.9*	19.8	13.5	2.0	11.5	53.8*	79.9*
Cc1ccc(S(=O)(=O)NCc2ccccc2)cc1C(=O)NCCc1ccc(S(N)(=O)=O)cc1	25.1	-2.8	2.3	7.3	6.3	nt	nt
Nc1[nH]n2c(=O)c3c(nc2c1N=Nc1ccccc1)CCCC3	47.5	30.6	28.0	-3.7	-6.0	nt	nt
CCN1CCN(Cc2ccc(NC(=O)c3cc(NC(=O)c4cc(-c5ccc(OC)cc5)n[nH]4)cc(OC)c3)cc2C(F)(F)F)CC1	94.7*	27.7	9.7	-0.8	-42.3	24.5	nt
CCOc1ccc(NC(=O)CCC(=O)NNS(=O)(=O)c2ccccc2[N+](=O)[O-])cc1	12.2	-4.5	-2.6	-1.6	1.3	nt	nt
CC(=O)c1cccc(NS(=O)(=O)c2ccc(N/C=C\C(=O)c3ccc(C)cc3)cc2)c1	41.3	43.7	45.4	-25.3	9.3	nt	nt
COc1ccc(N(C)S(=O)(=O)c2cccc(C(=O)N3CCN(c4cccc(C)c4C)CC3)c2)cc1	nt	6.6	nt	nt	nt	nt	nt
CCOC(=O)c1ccc(NC(=O)c2nc[nH]c2C(=O)NCCNC(=O)c2[nH]cnc2C(=O)Nc2ccc(C(=O)OCC)cc2)cc1	100.5*	13.1	11.4	13.5	-6.8	41.0*	81.5*
C=CC[C@@H](CC(=O)N(CCO)Cc1ccccc1)C(=O)NC[C@@H](OC(=O)[C@@H](CC=C)Cc1ccc(F)cc1)c1ccccc1	54.7*	8.8	7.2	4.2	7.5	18.4	nt
Cc1cc(NC(=O)CCS(=O)(=O)c2nc(-c3ccccc3)cc(C(F)(F)F)n2)no1	88.2*	9.8	-11.4	-81.6	20.8	77.5*	43.5*
CCC1CCCCN1S(=O)(=O)c1ccc(NC(=O)c2nc(S(C)(=O)=O)ncc2Cl)cc1 (centres undefined)	97.5*	1.2	107.9*	-90.0	29.2	100.2*	0.8
CC1C(=O)Nc2ccc(S(=O)(=O)Nc3ccccc3Br)cc2NC1=O (centres undefined)	6.7	-13.1	-1.8	14.7	20.4	nt	nt
COc1ccc(OC)c(-c2nnc3n2N=C(c2ccc(OC)c(OC4CCOC4)c2)CS3)c1 (centres undefined)	67.9*	37.7	18.6	8.0	18.9	63.4*	93.5*
CCN(C(=O)c1cc2c(=O)[nH]c3ccc(C)cc3c2s1)c1ccc(OC)cc1	14.9	1.9	7.8	-7.9	-5.6	nt	nt
COc1ccc(Oc2ccc(C(F)(F)F)cc2N)cc1	15.7	-24.0	-6.5	-6.3	-20.9	nt	nt
COC(=O)c1c(-c2cc(OC)cc(OC)c2)sc2ccc(OC)cc12	-1.8	-13.3	1.7	-3.0	-14.8	nt	nt
O=C(Nc1ccc(N2CCN(c3ccc(C(F)(F)F)cn3)CC2)nc1)c1cccs1	56.3*	22.9	-5.5	-24.6	17.5	6.3	nt
CC1(c2ccccc2)CC(C)(C)n2c(O)c(C3=NC(=S)NC3=O)c3cccc1c32 (centres undefined)	67.8*	14.1	4.1	-32.4	-9.3	24.9	nt
